TDP1 cell noCPT = qHTS for Inhibitors of human tyrosyl-DNA phosphodiesterase 1 (TDP1): qHTS in cells in absence of CPT. DT40 Tdp1-/- hTDP1 cells, no CPT, ATP luminescence, 48 h. Potency, µM (highest dose often 46.2 µM), usual class: inhibitors. 420,000 tested, 15% active; note: nearly all actives have a fitted effect of over 55% in size
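Stably hTDP1-transfected Tdp1-null chicken DT40 cells were treated with library compounds minus camptothecin and grown for at least 48 hr at 37 °C, after which cellular ATP was quantified by luminescence.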
HT1080 IDH1KD tx = kills HT-1080 cells with IDH1 knockdown; HT-1080 IDH1 knockdown viability, ATP luminescence, 48 h; Potency, µM (doses to about 46.1 µM), usual class: cytotoxic; 360,000 tested, 2% active; AID 686971
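Using the IDH1-knockdown HT-1080 line run in the same batch and compound series as the NT line, viability after 48 h at 37 °C was determined by CellTiter-Glo luminescence and expressed as % activity.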
ELG1 DNA repair = blocks ELG1-dependent DNA repair in HEK293T cells | HEK293T ELG1-luciferase reporter, luminescence, 16 h; DNA damage induced by 5-fluorouridine | Potency, µM (doses to about 46.1 µM), hits mostly inhibitors | 330,000 tested, 2.3% active; note: nearly all actives have a fitted effect of over 55% in size
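HEK293T cells expressing luciferase-tagged ELG1 (2,000/well) received 5-Fluorouridine plus compound or DMSO for 16 hr at 37 °C. Luciferase was read by ONE-Glo luminescence after 30 min at room temperature.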
HT1080NT lethal = kills 2HG-producing HT-1080-NT fibrosarcoma cells; HT-1080-NT fibrosarcoma viability, CellTiter-Glo ATP luminescence, 48 h; 360,000 tested, 1.6% active; Potency, µM (top dose mostly 46.1 µM), actives largely listed as cytotoxic;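 note: NT is the 2HG producing partner of a matched IDH1 knockdown line; nearly all actives have a fitted effect of over 55% in size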
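Read-out is CellTiter-Glo luminescence after 10 minutes at room temperature, following 48 hours' compound treatment of HT-1080-NT cells (750 cells/well, RPMI, 5% FBS, 37 degrees C).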
IL-1B inflam inh = inhibitors of inflammasome signaling (IL-1 beta secretion). activity change, % at 57.5 µM. THP-1 LPS/ATP IL-1B secretion, AlphaLISA, 16 h; active compounds read low. 360,000 tested, 4.7% active; in the data active = activity change below about -50%; inconclusive = mostly about -30% to -49%
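THP-1 cells pretreated 1 hr with compounds (up to 57.5 uM final), then stimulated with LPS (250 ng/mL final) plus ATP (1.25 mM final); secreted IL-1B measured by AlphaLISA after 16 hr, decreased signal indicating inhibition.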
DT40 TDP1 CPT = growth inhibition of DT40 Tdp1-/-;hTDP1 cells with camptothecin (screen for TDP1 inhibitors). Potency, µM (series often up to 46.2 µM), usual class: inhibitors. 420,000 tested, 12% active. AID 686979. chicken DT40 Tdp1-/-;hTDP1 cells + 20 nM CPT, ATP luminescence, 48 h; note: nearly all actives have a fitted effect of over 55% in size
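Chicken DT40 Tdp1-/- cells complemented with human TDP1, 400 cells/well, exposed to compounds plus 20 nM camptothecin for at least 48 h at 37 C; viability read as ATP content by CellTiter-Glo luminescence.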
A number is an active result; . = inactive; ? = inconclusive; / = no result shown; [ ] = another dose, or the depositor's remark. The list is not random: actives were taken first. Their share in the collection is about 19%. Unless noted, calls come from the whole dose curve; as a rule, active = well fitted curve in the direction sought with a large enough effect; inconclusive = small, poorly fitted or top-dose-only effect, or another doubt; inactive = no such curve, though single readings can be large; an effect the other way counts as inactive or inconclusive.

SMILES | TDP1 cell noCPT | HT1080 IDH1KD tx | ELG1 DNA repair | HT1080NT lethal | IL-1B inflam inh | DT40 TDP1 CPT
Cc1ccc(NC(=O)c2ccc(NCCCN3CCOCC3)c([N+](=O)[O-])c2)cc1Cl | 20.6µM | 18.4µM | 18.4µM | 18.4µM | -66.6 | ?
CC(=O)Nc1cc(-c2ccccc2Cl)cn2c(-c3ccc(S(C)(=O)=O)cc3)cnc12 | ? | . | / | ? | -50 | ?
C=CCSC1=Nc2cc(OC)c(OC)cc2C2=NC(=O)CN12 | 10µM | . | . | . | . | ?
CC(C)CNC(=O)NC(=O)COC(=O)c1ccccc1Sc1ccc(C(F)(F)F)cc1[N+](=O)[O-] | ? | . | . | . | . | 29µM
COc1cccc(C2=NOC(C(=O)NCc3ccccc3)C2)c1 (stereo unspecified) | 4.61µM | ? | . | ? | . | 5.17µM
CCCS(=O)(=O)NC(=O)C1(C)CCCN(C(=O)c2c(-c3ccccc3)noc2C)C1 (stereo unspecified) | . | . | / | . | . | .
Cc1cccc(CSc2cccc3cccnc23)c1 | 3.7µM | ? | ? | ? | -110 | 4.1µM
Cc1ccc(S(=O)(=O)N2CCN(Cc3ccccc3Cl)CC2)cc1 | 18µM | / | / | / | / | ?
O=C(NCCSc1c(-c2ccc(Cl)cc2)[nH]c2ccccc12)c1ccc(S(=O)(=O)N2CCOCC2)cc1 | 3.7µM | / | / | / | / | 3.7µM
COc1ccc(Cl)c2sc(N(CCN(C)C)C(=O)c3ccc4c(c3)OCCO4)nc12 | ? | . | . | . | -96 | ?
CC(=O)N1CCCc2cc(S(=O)(=O)Nc3cccc(C)c3C)ccc21 | ? | . | . | . | . | ?
CSc1nc(Nc2ccc(Cl)cc2)c(C#N)c(=O)[nH]1 | . | . | . | . | . | .
COc1ccc(-c2coc3cc4oc(=O)cc(C)c4cc23)cc1F | . | . | . | . | . | ?
CN1CCN(c2ncc3nc(-c4cc(F)cc(F)c4)c(=O)n(CCc4ccccc4)c3n2)CC1 | . | / | / | / | / | .
CCOc1ccc(-c2nc(N)ncc2-c2ccccc2)c(O)c1 | 15µM | ? | . | ? | ? | 21µM
Cc1cc(C(=O)N/N=C/C(Cl)=C/c2ccccc2)c(C)o1 | 20.6µM | . | . | . | . | 29.1µM
O=C(COC(=O)C1CC(=O)N(Cc2ccccc2)C1)Nc1ccccc1F (stereo unspecified) | . | . | ? | . | . | .
COc1cc2nc(CCNCc3ccccc3)nc(NC3CCN(C)CC3)c2cc1OC | 5µM | ? | / | ? | / | 5.6µM
CCOc1ccccc1NC(=O)CSc1nc2cc(O)ccc2c(=O)n1-c1ccc(OC)c(OC)c1 | ? | ? | ? | ? | . | 18µM
Cc1ccc(CN2C(=O)N(c3ccccc3)C(=O)C2CC(=O)Nc2ccccc2)cc1 (stereo unspecified) | ? | / | / | / | / | .
COc1cc(OC)cc(C(=O)Nc2nc(CC(=O)NCc3ccc(F)cc3)cs2)c1 | 8.2µM | ? | ? | ? | . | 12µM
Cc1ccc2oc(=O)n(Cc3ccccc3OC(C)C)c2c1 | 15µM | . | . | . | . | ?
CCCN(C(=O)c1cc(Cl)nc2ccccc12)c1c(N)n(Cc2ccccc2)c(=O)[nH]c1=O | . | . | ? | . | . | .
N#C/C(=C/c1ccc(Sc2nc3ccccc3[nH]2)o1)c1ccccc1F | 16µM | ? | ? | ? | -96 | 21µM
Clc1ccc(CSc2ccc(-c3cccs3)nn2)cc1 | . | / | / | / | / | .
SMILES | TDP1 cell noCPT | HT1080 IDH1KD tx | ELG1 DNA repair | HT1080NT lethal | IL-1B inflam inh | DT40 TDP1 CPT
CCOc1ccc(NC(=O)CSc2nnc(-c3ccncc3)n2-c2ccccc2)cc1 | . | / | / | / | / | .
COc1ccc(CNC(=O)C2CCC(CNS(=O)(=O)c3ccccc3)CC2)cc1 (stereo unspecified) | . | . | ? | . | . | .
O=S(=O)(NCc1nnc2n1CCN(Cc1ccccc1Cl)CC2)c1ccccc1 | ? | / | / | / | / | .
Cc1ccc(N=C2SC(C(=O)Nc3ccc(OC(F)(F)F)cc3)C(N)=C2C(=O)Nc2c(C)cc(C)cc2C)cc1 (stereo unspecified) | ? | 18.4µM | . | 14.6µM | -104.2 | ?
C[C@@H]1O[C@H](C2CCCCC2)Cc2[nH][nH]c(=O)c21 | . | . | / | . | . | .
O=c1cc(-c2ccc(O)cc2)oc2c(-c3c(O)cc(O)c4c(=O)cc(-c5ccc(O)cc5)oc34)c(O)cc(O)c12 | . | . | . | . | . | .
COc1ccccc1OCc1ccc(C(=O)NCc2ccco2)o1 | . | . | . | . | . | .
CCOP(=O)(OCC)c1nc(/C=C/c2ccccc2)oc1NCc1ccc(OC)cc1 | ? | ? | ? | ? | . | ?
COc1ccc(C2C3C(=O)N(Cc4ccccc4)C(=O)C3ON2c2ccccc2)c(OC)c1OC (stereo unspecified) | 21µM | . | ? | . | . | ?
CS(=O)(=O)N1CCC(Oc2ccccc2C(=O)N2CCC[C@H]2CO)CC1 | . | . | ? | . | . | .
COc1ccc(CNS(=O)(=O)c2cc3c(cc2Cl)NC(=O)CO3)cc1 | . | . | . | . | . | .
O=C1CCC(C(=O)Nc2cccc(S(=O)(=O)N3CCOCC3)c2)N1 (stereo unspecified) | . | . | . | . | . | .
Oc1c(CN2CCOCC2)cc(CN2CCOCC2)c(O)c1O | ? | . | / | . | . | 18µM
FC(F)(F)c1ccccc1Cc1c(-c2ccc(Cl)cc2)nc2ccc(Cl)cn12 | ? | ? | / | ? | . | ?
CC(C)Cn1cc(-c2cccc3nccn23)cn1 | . | . | / | . | . | .
CS(=O)(=O)c1ccc(C(=O)OCC(=O)N2CC(=O)Nc3ccccc32)cc1[N+](=O)[O-] | 0.71µM | / | / | / | / | 1.1µM
O=C(CN1C(=O)c2cccnc2Oc2ccc(Cl)cc21)NC1CCCCCC1 | . | . | ? | . | . | .
O=C(N/N=C/c1cc([N+](=O)[O-])ccc1O)C1CCCCC1 | 4.61µM | ? | . | ? | . | 5.17µM
O=c1c2ccccc2nc2n1C(CBr)CN2 (stereo unspecified) | . | . | . | ? | . | .
CCCN1CCN(C(=O)CCc2nnc3ccc(N4CCN(c5cccc(OC)c5)CC4)nn23)CC1 | . | . | ? | . | . | ?
COc1ccc(CCNC(=O)c2ccc3c(c2)N(Cc2ccc(Cl)cc2)C(=O)c2ccccc2S3)cc1OC | 16µM | / | / | / | / | ?

Screening results deposited in PubChem by National Center for Advancing Translational Sciences (NCATS).
